Screening data from PubChem.
Compounds with a hit are over-represented: about 6.5% of the library has one in this group of screens.
HepG2 tox: counter-screen for TGF-b inhibitors: cytotoxicity in HepG2 cells; 0.76% of 410,000 active; Potency, µM (doses to about 46.1 µM), without a hit: top-dose activity change, negative = cytotoxicity, hits mostly cytotoxic; HepG2 CAGA-GFP viability, ATP luminescence, 18 h; note: potency is the fitted concentration of half-maximal effect
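HepG2 CAGA-GFP cells (1000/well, DMEM with 1% FBS) received compound, then TGF-beta at 500 pg/mL final, and were incubated 18 hours at 37 degrees C. Viability was read by CellTiter-Glo luminescence. Media-only wells were set as complete cell-killing and DMSO as no toxicity.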
HT1080 IDH1KD tx: kills HT-1080 cells with IDH1 knockdown | 2% of 360,000 active | Potency, µM (series often up to 46.1 µM), for inactives: at the top dose activity, negative = toxicity, hits mostly cytotoxic | HT-1080 IDH1 knockdown viability, ATP luminescence, 48 h;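 note: potency is the fitted concentration of half-maximal effect; 0% = DMSO wells and -100% = cell-free medium wells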
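% activity derives from luminescence (CellTiter-Glo), normalised to DMSO and no-cell wells. HT-1080-IDH1KD cells, 750/well, had 48 h compound exposure at 37 °C.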
Giardia kill: Giardia lamblia killing | activity change, % at 7.66 µM, hits read low | 0.15% of 340,000 active | Giardia lamblia trophozoite viability; in the data active = activity change below about -80%; inconclusive = between about -30% and that limit;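 note: parasites exposed to compound for two days anaerobically before the ATP read; % is set by controls: 0 for no effect and ±100 for the full control effect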
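Luminescent ATP signal served as the viability read-out, measured 15-30 min after adding ATP detection reagent to trophozoites that had been incubated with compounds for 48 hrs at 37 deg C anaerobically at 100 cells/well.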
TGFb inhibitor: TGF-b pathway inhibition. Potency, µM (doses to about 46.1 µM), without a hit: at the top dose activity, negative = inhibition, hits mostly inhibitors. HepG2 CAGA-GFP TGF-b/SMAD3 reporter, GFP fluorescence, 18 h; TGF-beta stimulated, 500 pg/mL final. 1.2% of 410,000 active; note: potency is the fitted concentration of half-maximal effect; % is set by controls: 0 for no effect and ±100 for the full control effect; nearly all actives have a fitted effect of over 65% in size
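HEPG2 CAGA-GFP, 1000 cells/well; 2 h settle, 37 C; cpd via pin tool; TGF-b 500 pg/mL final; 18 h, 37 C; GFP imaging ex488/em500-530; %Activity normalised to -TGF-b and +DMSO controls; CRC fit, curve class.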
IL-1B inflam inh: inflammasome signaling inhibition, IL-1 beta readout. THP-1 LPS/ATP IL-1B secretion, AlphaLISA, 16 h; hits give low values. activity change, % at 57.5 µM. 4.7% of 360,000 active. AID 743279; in the data active = activity change below about -50%; inconclusive = mostly about -30% to -49%; note: % is set by controls: 0 for no effect and ±100 for the full control effect
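THP-1 cells pretreated 1 hr with compounds (up to 57.5 uM final), then stimulated with LPS (250 ng/mL final) plus ATP (1.25 mM final); secreted IL-1B measured by AlphaLISA after 16 hr, decreased signal indicating inhibition.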
HT1080-NT tox: kills 2HG-producing HT-1080-NT fibrosarcoma cells | HT-1080-NT fibrosarcoma viability, CellTiter-Glo ATP luminescence, 48 h | Potency, µM (series often up to 46.1 µM), inactives show top-dose activity, negative = less viability, actives largely listed as cytotoxic | 1.6% of 360,000 active | AID 686970;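 note: NT is the 2HG producing partner of a matched IDH1 knockdown line; potency is the fitted concentration of half-maximal effect; 0% = DMSO-treated cells and -100% = media-only wells without cells; nearly all actives have a fitted effect of over 55% in size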
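Luminescent CellTiter-Glo readout after 48 hours of compound exposure at 37 degrees C defined viability of HT-1080-NT cells. Activity was normalized to DMSO wells and cell-free media wells; concentration-response curves were fitted and assigned curve classes.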
* marks the source's active call; other numbers are inactive results; ? = inconclusive; nt = not tested or not shown; [ ] = another dose, or the depositor's remark. Unless noted, calls come from the whole dose curve; as a rule, active = well fitted curve in the direction sought with a large enough effect; inconclusive = small, poorly fitted or top-dose-only effect, or another doubt; inactive = no such curve, though single readings can be large; an effect the other way counts as inactive or inconclusive.

SMILES	HepG2 tox	HT1080 IDH1KD tx	Giardia kill	TGFb inhibitor	IL-1B inflam inh	HT1080-NT tox
Cc1ccc(C)c(Nc2nn3c(=O)c4ccc(C(=O)NCc5cccs5)cc4nc3s2)c1	6.31µM*	nt	nt	5.01µM*	nt	nt
Cc1ccn2cc(-c3cccc(S(=O)(=O)N4CCCC4)c3)nc2c1	-25.6%	-2.8%	15.7	-18.2%	-61.0*	-7.3%
Cn1c(=O)c([N+](=O)[O-])c(NC2CCS(=O)(=O)C2)c2ccccc21 (stereo unspecified)	-0.7%	-0.6%	5.1	15.9%	20.0	2.9%
Cc1ccsc1-c1n[nH]c(=S)n1C1CCCCC1	0.0%	10.7%	10.6	2.7%	9.0	-2.1%
CCOc1ccc2nc(NC(=O)c3ccccn3)sc2c1	-32.2%	16.4µM*	?	-8.7%	-97.9*	?
C[C@H](CO)N1C[C@H](C)[C@@H](CN(C)C(=O)Nc2ccc(C(F)(F)F)cc2)Oc2c(NC(=O)Nc3ccccc3)cccc2C1=O	-43.7%	-23.1%	11.1	?	-58.2*	?
Cc1cc(C)cc(N(C(=O)c2sc(C)nc2C)C(C(=O)NCc2ccco2)c2ccccc2)c1 (stereo unspecified)	7.3%	-3.0%	-7.5	0.5%	8.3	-0.4%
N=c1c2c(ncn1Cc1ccco1)Oc1c(ccc3ccccc13)C2c1ccccc1 (stereo unspecified)	-27.8%	?	8.2	0.0%	?	16.4µM*
CN(C)S(=O)(=O)c1cccc(C(=O)Nc2ccccc2[N+](=O)[O-])c1	-54.0%	?	-2.2	?	?	-28.6%
N#Cc1ncn(C2OC(CO)C(O)C2O)c1N (stereo unspecified)	-12.5%	-2.0%	nt	-2.0%	-6.5	-1.3%
CCCCCC(=O)N1C[C@@H](n2cc(-c3ccc(F)cc3)nn2)[C@H](O)C[C@@H]1c1ccc(OC)cc1	-10.0%	?	nt	-0.7%	-29.3	18.4µM*
COc1cc(OC)cc(C(=O)N2CCN(C(=O)c3ccc(-c4ccccc4)cc3)CC2)c1	-18.8%	-9.0%	3.8	?	-68.0*	-0.8%
O=C(CSc1nnc(-c2ccc(Cl)s2)o1)N1CCCc2ccccc21	-0.8%	23.0%	-17.4	11.4%	-8.4	19.0%
O=C(COC(=O)CNC(=O)c1ccccc1F)Nc1ccc2[nH]c(=O)[nH]c2c1	2.4%	-2.6%	-8.6	0.7%	9.6	2.9%
CN1OC[C@@H]2CN(Cc3ccccc3)[C@H](c3cccc(N4CCOCC4)c3)C[C@@H]21	-15.9%	4.5%	-24.6	0.1%	-16.6	2.2%
Cc1cc2occ(CC(=O)O)c2cc1C	2.8%	16.5%	-15.9	?	0.0	17.0%
CC(C)CCNC(=O)C(C)N(Cc1ccc(F)cc1)C(=O)c1ccc(CN2CCOCC2)o1 (stereo unspecified)	-2.8%	7.3%	?	1.1%	16.4	9.2%
CC(C)CC(=O)/C(=C\c1ccc(Cl)cc1Cl)n1cncn1	7.94µM*	2.91µM*	-21.6	7.08µM*	-104.0*	5.8µM*
COc1cc(/C=C2\C(=O)ON=C2c2ccccc2)cc(Cl)c1O	-0.9%	?	-1.4	0.6%	-14.8	?
CCOc1ccc(N2C(=O)c3[nH]nc(-c4ccccc4)c3C2c2ccc(O)c(OC)c2)cc1 (stereo unspecified)	-24.8%	nt	nt	?	nt	nt
O=[N+]([O-])c1ccc(/C=N/N=C/c2ccc([N+](=O)[O-])o2)o1	-15.5%	2.91µM*	-18.0	?	-101.2*	4.61µM*
Cc1ccc(-c2nc(NC(=O)c3nn(C)cc3[N+](=O)[O-])sc2C)cc1C	-80.1%	4.11µM*	?	?	-119.3*	20.6µM*
CCOc1ccccc1NC(=O)C1CCCN(c2c(CC)c(C)nc3ncnn23)C1 (stereo unspecified)	-0.7%	-18.3%	-5.6	-15.0%	-16.1	-12.1%
CC(C)N(C(=O)COC(=O)c1ccccc1C(=O)c1ccc(Cl)c([N+](=O)[O-])c1)C(C)C	-3.3%	20.6µM*	1.6	2.6%	-102.4*	18.4µM*
O=C(/C=C/c1ccc(OC(F)F)cc1)Nc1cccc(S(=O)(=O)N2CCOCC2)c1	-5.6%	?	22.1	?	-65.4*	?
SMILES	HepG2 tox	HT1080 IDH1KD tx	Giardia kill	TGFb inhibitor	IL-1B inflam inh	HT1080-NT tox
CC(C)C[C@H](NC(=O)C1CCN(C(=O)[C@H](Cc2ccccc2)NC(=O)OC(C)(C)C)CC1)C(=O)O	3.0%	-0.1%	3.2	9.5%	-3.5	3.3%
CC(=O)Nc1cc(-c2cccc(C(=O)NCCN(C)C)c2)cn2c(-c3ccccc3)cnc12	-34.2%	16.4µM*	nt	68.3%	-53.4*	?
CCCCCC(=O)N1C[C@@H](n2cc(-c3ccc(F)cc3)nn2)[C@H](O)C[C@@H]1c1ccc(C)cc1	-29.2%	?	nt	?	-19.9	-22.9%
CC[n+]1c(C=C2C=C(C)OC(C)=C2)sc2ccccc21	-25.6%	?	7.4	-24.6%	-94.8*	?
COc1ccc2nc(/N=C/c3c(C)[nH]n(-c4ccc(C)cc4)c3=O)sc2c1	8.91µM*	?	-23.7	-23.4%	16.0	?
CCOC(=O)NNC(=O)c1[nH]c2ccc(Br)cc2c1-c1ccccc1	-47.7%	-6.0%	2.7	?	-21.3	-24.0%
Cc1ccc(-c2cc3nc(NCCOc4ccccc4Cl)n(C)c(=O)c3s2)cc1	-4.1%	9.4%	nt	11.1%	12.5	3.8%
O=C(NC1=NCCS1)C1CC2CCC1C2 (stereo unspecified)	-1.0%	5.6%	2.7	1.9%	15.6	9.3%
Cc1nnc(SCC(=O)NC(=O)Nc2ccc3c(c2)OCCO3)s1	-28.2%	10.3%	-15.2	-13.5%	15.7	8.9%
CCN(CCS(=O)(=O)c1ccc(Br)cc1)Cc1nc2ccccc2c(=O)[nH]1	-11.2%	-6.7%	-11.1	-10.2%	-52.0*	-7.7%
c1ccc(COc2ccc(-c3cc4nc(NCCN5CCOCC5)ccn4n3)cc2)cc1	-42.9%	18.4µM*	nt	26.2%	-29.4	?
CC(NO)C(C)(C)NO (stereo unspecified)	14.7%	-0.9%	-8.7	-4.1%	40.7	11.4%
O=C(/C=C/c1cccc(O)c1)c1cccnc1	-74.8%	?	2.5	?	-5.7	?
Cc1ccc2sc(N(CCCN(C)C)C(=O)c3ccc(Br)s3)nc2c1C	12.6µM*	13µM*	11.7	?	-101.1*	20.6µM*
COc1cccc(C(=O)Nc2ccccc2C(=O)OCc2cc(=O)n3c4c(sc3n2)CCCC4)c1	-8.8%	nt	nt	-25.1%	nt	nt
COCCSc1ccccc1C(=O)NCc1cccnc1	1.0%	1.3%	13.9	-1.4%	-75.9*	5.1%
CC(C)CCNC(=S)Nc1ccc([N+](=O)[O-])cc1	-46.8%	?	12.8	?	-71.4*	?
FC(F)(F)c1cccc(-c2cc3nc(NCCCn4ccnc4)ccn3n2)c1	-13.5%	?	nt	-17.5%	?	?
